Shiga inhibitor: A qHTS for Small Molecule Inhibitors of Shiga Toxin. Vero cells, Shiga toxin protein synthesis inhibition reporter. AID 2315, 2010. inhibition, % at 38.7 µM. 9.2% of 290,000 active; in the data active means inhibition mostly above about 28%, no sharp cut-off; inactive means mostly below about 43%; further: 0% is about no effect
HCV inhibitor: qHTS Assay for Inhibitors of Hepatitis C Virus (HCV) | Huh7.5.1 HCVcc-Cre infection, luciferase reporter, 44 h | Potency, µM (titrated, usually from 41.8 µM), for inactives: at the highest dose activity change, negative = inhibition, most hits filed as inhibitors | 3.4% of 340,000 active | AID 651820, 2012; further: potency means the concentration at half of the fitted maximal effect; on the % scale 0 is the no-effect control and ±100 the full control effect
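Compounds are dispensed onto cells plated 4 h earlier at 1,000 per well, with HCVcc-Cre virus (about 0.5 moi) added next. Following 44 h of culture, luminescent signal is measured for 15 sec after 15 min with substrate at room temperature.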
Pf growth 96h: Primary qHTS for delayed death inhibitors of the malarial parasite plastid, 96 hour incubation; Potency, µM (doses to about 28.7 µM), inactives show at the highest dose activity change, negative = inhibition, hits mostly inhibitors; 6.9% of 320,000 active; P. falciparum luciferase reporter growth, 96 h; further: potency means the concentration at half of the fitted maximal effect; on the % scale 0 is the no-effect control and ±100 the full control effect
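Luminescence readout: decreased luciferase signal marks inhibited growth of reporter-expressing P. falciparum in infected red cells (2% hematocrit, 0.05% parasitemia final), exposed to compound two generations (96 h, 37 C, 5% CO2).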
Pf growth 48h: Primary qHTS for delayed death inhibitors of the malarial parasite plastid, 48 hour incubation; P. falciparum luciferase growth in erythrocytes, 48 h; Potency, µM (series often up to 28.7 µM), for inactives: at the highest dose activity change, negative = inhibition, hits mostly inhibitors; 5.9% of 310,000 active; further: potency means the concentration at half of the fitted maximal effect; on the % scale 0 is the no-effect control and ±100 the full control effect
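First compound was added to culture medium, then infected red cells at 0.1% parasitemia and 2% hematocrit (final). After incubation at 37 C under 5% CO2, luciferase detection reagent was dispensed and light output recorded.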
AMA1-RON2 inh: qHTS for Inhibitors of AMA1-RON; Towards Development of Antimalarial Drug Lead: Primary Screen; AID 720542, 2013; Plasmodium falciparum AMA1 (3D7) - RON2 peptide interaction; 0.2% of 360,000 active; Potency, µM (top dose mostly 58.2 µM), for inactives: at the highest dose activity change, negative = inhibition, most hits filed as inhibitors; AlphaScreen AMA1-biotinylated RON2 peptide binding;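 further: potency means the concentration at half of the fitted maximal effect; 0% = vehicle wells and -100% = peptide control; nearly all actives have a fitted effect of over 45% in size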
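AMA1 (3D7) with his tag at 25 nM final met compounds first, then biotinylated RON2 peptide at 25 nM; detection used donor plus acceptor beads, 10 µg/mL apiece, read by AlphaScreen after 30 min at room temperature.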
CHX counter: Cycloheximide Counterscreen for Small Molecule Inhibitors of Shiga Toxin. max response, %. 12% of 300,000 active. cell reporter, cycloheximide protein synthesis inhibition counterscreen; in the data active means max response mostly above about 13%, no sharp cut-off; inactive means mostly below about 14%; further: read at 38.3 µM for the half of the compounds with a filed dose; 0% is about no effect
* marks the source's active call; other numbers are inactive results; ? = inconclusive; . = not tested or not shown; + = active, no number; [ ] = remark or other dose. Shown are actives, neighbours in structure and some others; about 21% of the full set was active somewhere. Unless noted, the call rests on the fitted dose curve; in most records, active means well fitted curve in the direction sought with a large enough effect; inconclusive means small, poorly fitted or top-dose-only effect, or another doubt; inactive means no such curve, though single readings can be large; an effect the other way counts as inactive or inconclusive.

SMILES	Shiga inhibitor	HCV inhibitor	Pf growth 96h	Pf growth 48h	AMA1-RON2 inh	CHX counter
CCOC(=O)c1c(NC(=O)CSc2nnc(Cc3ccccc3)o2)sc(C(C)=O)c1C	-3.5	?	.	-21.2%	20.7%	14.0
CCCc1nc2ccccc2c(=O)n1/N=C/c1c(C)[nH]n(-c2ccc(C)cc2)c1=O	11.5	21.4%	3.7µM*	-28.9%	3.1%	8.9
CCOC(=O)c1sc(NC(=O)Cn2nnc3sc4c(c3c2=O)CCC(C(C)(C)C)C4)nc1C (stereo not drawn)	3.5	26.5%	0.0%	9.28µM*	-11.2%	-2.6
COc1ccccc1OCCOCCOc1ccccc1Cl	-8.3	-22.2%	33.2%	-4.9%	65.5%	-3.1
COC(=O)CNC(=O)C(=O)OC	15.5	.	.	.	.	-4.9
COc1cccc(-c2noc(C3CCCN(S(=O)(=O)c4cccc(Cl)c4C)C3)n2)c1 (stereo not drawn)	-21.8	-6.0%	30.4%	5.3%	8.4%	-2.7
Cc1c(/C=N/Nc2nc3ccccc3[nH]2)c2ccccc2n1C	76.1*	?	0.465µM*	0.522µM*	-32.0%	23.6*
COc1cc(C2Nc3c(F)cccc3C3C=CCC32)cc(Br)c1OC (stereo not drawn)	18.5	1.0%	4.3%	9.28µM*	-15.0%	-1.3
O=C(COc1ccccc1Cl)Nc1cccc(S(=O)(=O)NC2=NCCCCC2)c1	.	?	?	?	-0.8%	.
Cc1cc(OC(=O)c2ccccc2F)c([N+](=O)[O-])c(=O)[nH]1	-3.2	-15.1%	-25.1%	30.3%	-10.9%	-6.2
COc1ccccc1C(=O)Nc1nc2ccc(S(C)(=O)=O)cc2s1	+	8.8%	10.2%	79.8%	3.7%	17.2*
COc1ccc(C)cc1Cn1nnc2ccccc21	.	0.6%	33.1%	?	9.1%	.
CC1OC(OC2C(CO)OC(OC3C(CO)OC(O)C(O)C3O)C(O)C2O)C(O)C(O)C1NC1C=C(CO)C(O)C(O)C1O (stereo not drawn)	-3.6	.	.	.	.	-5.0
Cc1ccccc1-c1cc2nc(NCCN3CCNC3=O)n(C)c(=O)c2s1	.	.	.	.	29.9%	.
O=C1N=C(N2C=CC(=C3C=CNC=C3)C=C2)/C(=C/N=NC(=O)c2ccccc2)S1	29.7	28.3%	?	-5.9%	14.1%	-2.2
Cc1cc(F)ccc1S(=O)(=O)N1CCCOC1CNC(=O)C(=O)NCc1ccncc1 (stereo not drawn)	-13.3	16.5%	?	3.6%	0.3%	1.6
C#CCOCCOCCOCCNc1nc(N2CCN(C(=O)[C@H]([C@@H](C)CC)n3cc([C@@H](N)Cc4ccc(O)cc4)nn3)CC2)nc(N2CCN(C(=O)[C@H](Cc3cc4ccccc4[nH]3)n3cc([C@@H](N)C(C)CC)nn3)CC2)n1 (stereo partly drawn)	-7.4	.	11.7µM*	?	.	1.1
O=c1oc2ccccc2nc1/C=C(O)/C=C\c1ccccc1	47.3*	?	-29.3%	2.7%	43.0%	36.1*
COc1ccc(CN(C)C(=O)c2[nH]c(C)c(C(C)=O)c2C)cc1F	-4.7	?	-16.7%	3.1%	-14.9%	-3.3
O=C(Nc1ccccc1F)c1cc2nc(C(F)F)cc(C(F)F)n2n1	51.7*	?	114.3%	96.5%	-5.3%	22.5*
CCCOC1CCCN(Cc2nc(-c3cnccn3)no2)C1 (stereo not drawn)	5.8	5.7%	10.4µM*	41.4%	-3.8%	-2.7
COCCCNC(=O)C1CCN(c2nc(C)cc(C)n2)CC1	1.4	20.8%	5.22µM*	3.2%	0.0%	-4.9
CCOC(=O)C(C#N)=C1CCN(Cc2ccccc2)CC1	-1.5	-6.5%	7.38µM*	.	-0.4%	7.0
CCN(c1ccccc1)S(=O)(=O)c1ccc(OC)c(NC(=O)c2cc(Cl)ccn2)c1	.	-13.7%	6.57µM*	?	-9.9%	.
c1coc(-c2ncc[nH]2)c1	38.4	-1.4%	?	0.9%	28.2µM*	8.3
SMILES	Shiga inhibitor	HCV inhibitor	Pf growth 96h	Pf growth 48h	AMA1-RON2 inh	CHX counter
COc1cccc(C2C(C(=O)c3cccs3)=C(O)C(=O)N2c2cc(C)on2)c1 (stereo not drawn)	23.9	2.7%	-8.7%	?	0.0%	-3.7
CCOC(=O)[C@@H]1[C@H]2COc3cc(OC)ccc3[C@@H]2N2C(=O)N(c3ccc(C)cc3)C(=O)[C@@]12C	-8.1	?	?	?	0.8%	-2.1
COc1ccccc1NC(=S)NC1CCCC1	.	-12.6%	.	.	-0.9%	.
O=C1/C(=C/c2ccccc2)NC(=S)N1C(c1ccccc1)c1ccccc1	-2.1	?	.	11.7µM*	61.0%	-2.4
Cc1ccc(-c2nc(SCC(=O)N(C)c3c(N)n(Cc4ccccc4)c(=O)[nH]c3=O)n[nH]2)cc1	-2.0	-1.7%	5.6%	27.4%	-6.4%	-5.0
O=C(N/N=C/c1ccc([N+](=O)[O-])o1)c1cc(-c2ccc(-c3ccccc3)cc2)nc2ccccc12	100.7*	-52.3%	?	?	-3.0%	31.8*
CN(C)S(=O)(=O)c1cccc(NC(=O)c2cccc(NS(=O)(=O)c3ccccc3)c2)c1	-4.1	12.6µM*	-17.9%	?	-7.9%	-4.9
COc1ccccc1C(=O)NC(=O)COC(=O)Cn1[nH]c(=O)c2ccccc2c1=O	.	16.5%	2.9%	4.4%	5.7%	.
CCOC(=O)CN1C(=O)C(Sc2n[nH]c(-c3ccccc3)n2)CCc2ccccc21 (stereo not drawn)	-5.6	?	5.86µM*	.	1.3%	-7.2
COc1ccc(OC)c(S(=O)(=O)N2CCN(C(=O)CCc3ccccc3)CC2)c1	.	4.2%	.	.	-9.8%	.
Cc1ccc2c(CC(=O)NC3=NCCS3)coc2c1	57.6*	9.4%	63.5%	26.4%	-6.9%	28.7*
Cn1c(SCC(=O)Nc2nccs2)nnc1C12CC3CC(CC(C3)C1)C2	36.5	-19.2%	9.2%	0.0%	-0.2%	26.6*
Cc1ccc(NC(=O)C2(C)CCN2Cc2ccccc2OC(F)F)cc1 (stereo not drawn)	.	.	.	.	11.9%	.
Nc1ncc2c(n1)-c1ccccc1CC2	33.0	2.8%	39.1%	3.7µM*	-1.7%	13.0
CCSc1nnc(NC(=O)c2ccc(Br)s2)s1	-27.3	10.5%	0.9%	27.5%	-7.2%	10.4
CCNc1nc2ccccc2[nH]1	-10.0	12.4%	.	17.6%	10.3%	5.4
COC(=O)CCCC1=CC2=CC(=O)C(C)(OC(=O)c3cccs3)C(=O)C2=CN1Cc1ccccc1 (stereo not drawn)	-3.5	-11.2%[8.37 µM]	?	13.1µM*	13.6%	1.9
NC(=O)c1oc2ccccc2c1NC(=O)C1COc2ccccc2O1 (stereo not drawn)	23.9	-6.4%	52.4%	16.7%	3.6%	0.3
Cc1ccnc(NC(=O)CCNC(=O)c2ccc(Br)cc2)c1	.	.	.	.	-6.7%	.
COc1ccc(NC(=O)Nc2ccc(F)cc2F)c(C)c1	20.2	-5.4%	?	.	-5.5%	35.1*

Screens from PubChem BioAssay.
